Data taken from PubChem BioAssay AID1347145 (National Center for Advancing Translational Sciences (NCATS), 2019).
Inconclusive results are not listed. A call without a number means that no potency is given here. Values without a mark were called inactive. Activity calls are given as the source filed them. Calls come from the whole dose curve; as a rule, active = well fitted inhibition curve with a large enough effect; inconclusive = small, poorly fitted or top-dose-only effect; inactive = no such curve, though single readings can be large or run the other way.

Target: N-terminal Xaa-Pro-Lys N-methyltransferase 1 (Homo sapiens) (UniProt Q9BV86)
Sequence (Q9BV86 whole entry, looked up): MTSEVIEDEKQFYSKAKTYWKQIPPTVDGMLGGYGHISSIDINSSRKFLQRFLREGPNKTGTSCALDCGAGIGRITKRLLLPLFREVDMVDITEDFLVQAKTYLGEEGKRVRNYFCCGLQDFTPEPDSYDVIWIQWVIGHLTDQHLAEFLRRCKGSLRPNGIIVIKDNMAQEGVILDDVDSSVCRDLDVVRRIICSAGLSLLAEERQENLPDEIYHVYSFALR
Assay: qHTS Assay for Inhibitors of N-terminal methyltransferase 1 (NTMT1): MTaseGlo Assay Confirmatory Screen, Round 1
Settings: Recombinant NTMT1, MTase-Glo SAH luminescence; series mostly up to 57.1 µM
How it was run: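 Luminescence from MTase-Glo conversion of SAH to ATP measured activity after a 30 min RT reaction with 1 µM SPKRIA substrate, 100 µM SAM and 125 nM enzyme. Normalization used no-enzyme and DMSO controls, followed by Hill fitting.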
Potency is the fitted concentration of half-maximal effect.

| Structure (SMILES) | Potency | activity change, negative = inhibition |
| --- | --- | --- |
| Nc1ncnc2c1ncn2[C@H]1O[C@H](CO)[C@@H](O)[C@@H]1O | inactive | – |
| COc1cc2c(NC3CCN(C(C)C)CC3)nc(N3CCC(F)(F)CC3)nc2cc1OCCCN1CCCCC1 | inactive | – |
| Nc1nc(Nc2ccccc2)nc2c1ncn2[C@@H]1O[C@H](CO)C(O)[C@H]1O (stereo partly specified) | inactive | – |
| Nc1ncnc2c1nc(Br)n2C1CC(O)C(CO)O1 (stereo unspecified) | inactive | – |
| Nc1ncnc2c1ncn2C1O[C@H](COP(=O)(O)O)[C@@H](O)[C@H]1O (stereo partly specified) | inactive | – |
| CNC(=O)c1cnn(-c2nc(N)c3ncn([C@@H]4O[C@H](CO)[C@@H](O)[C@H]4O)c3n2)c1 | inactive | – |
| Nc1ncnc2c1ncn2[C@@H]1O[C@H](CO)C[C@@H]1O | inactive | – |
| CNC(=O)[C@H]1O[C@@H](n2cnc3c(N)ncnc32)[C@H](O)[C@@H]1O | inactive | – |
| CCNC(=O)[C@H]1O[C@H](n2cnc3c(N)nc(NCCc4ccc(CCC(=O)O)cc4)nc32)[C@@H](O)[C@@H]1O | inactive | – |
| COc1cc2nc(N(C)C)nc(NC3CC3)c2cc1OC | inactive | – |
| COc1cc2c(NC3CCN(C(C)C)CC3)nc(N3CCC(F)(F)CC3)nc2cc1OCCCN1CCCC1 | inactive | – |
| COc1cc2c(NC3CCN(C)CC3)nc(N3CCN(C)CC3)nc2cc1OCCOCCN(C)C | inactive | – |
| COc1cc2nc(N3CCCN(C)CC3)nc(N3CCN(C)CC3)c2cc1OC | inactive | – |
| CSc1nc(N)c2ncn([C@@H]3O[C@H](COP(=O)(O)OP(=O)(O)O)C(O)[C@H]3O)c2n1 (stereo partly specified) | inactive | – |
| C[C@@H](Cc1ccccc1)Nc1ncnc2c1ncn2[C@@H]1O[C@H](CO)[C@@H](O)[C@H]1O | inactive | – |
| OC[C@H]1O[C@@H](n2cnc3c(NC4CCCCC4)ncnc32)[C@H](O)[C@@H]1O | inactive | – |
| CC[C@H](C)n1cc(C)c2c(C(=O)NCc3c(C)cc(C)[nH]c3=O)cc(-c3ccc(N4CCNCC4)nc3)cc21 | inactive | – |
| COc1cc2c(NC3CCN(C)CC3)nc(N3CCCCC3)nc2cc1OCCOCCN1CCCC1 | inactive | – |

| Structure (SMILES) | Potency | activity change, negative = inhibition |
| --- | --- | --- |
| Nc1nc(Cl)nc2c1ncn2[C@@H]1O[C@H](CO)[C@H](O)[C@H]1O | inactive | – |
| CNC(=O)[C@H]1O[C@H](n2cnc3c(NCc4cccc(I)c4)ncnc32)[C@@H](O)[C@@H]1O | inactive | – |
| Nc1ccnc2c1ncn2[C@@H]1O[C@H](CO)[C@@H](O)[C@H]1O | 17.2 µM (active) | – |
| CCN1CCN(c2nc(NC3CC3)c3cc(OC)c(OC)cc3n2)CC1 | inactive | – |
| Nc1ncnc2c1ncn2[C@@H]1O[C@H](COP(=O)(O)O)[C@@H](O)[C@@H]1O | inactive | – |
| Nc1nc2c([nH]c(=O)n2[C@@H]2O[C@H](CO)[C@@H](O)[C@H]2O)c(=O)[nH]1 | – | -0.0532% [at 6.33 µM] |
| O=c1[nH]cnc2c1ncn2C1O[C@H](CO)[C@@H](O)[C@H]1O (stereo partly specified) | inactive | – |
| COc1cc2nc(N3CCCN(C)CC3)nc(NC3CCN(C)CC3)c2cc1OC | inactive | – |
| Nc1ncnc2c1ncn2[C@@H]1O[C@@H](CO)[C@H](O)[C@H]1O | inactive | – |
| COc1cc2nc(N3CCOCC3)nc(NC3CCN(C)CC3)c2cc1OC | inactive | – |
| COc1cc2nc(N3CCCN(C)CC3)nc(NC(C)C)c2cc1OC | inactive | – |
| COc1cc2nc(N3CCN(C)CC3)nc(N3CCN(C(C)=O)CC3)c2cc1OC | inactive | – |
| COc1cc2nc(N3CC[C@H](N(C)C)C3)nc(NC3CC3)c2cc1OC | inactive | – |
| COc1cc2c(NC3CCN(C)CC3)nc(N3CCCN(C)CC3)nc2cc1OCCCN(C)C | inactive | – |
| COc1cc2c(NC3CCN(C(C)C)CC3)nc(N3CCCN(C(C)C)CC3)nc2cc1OCCCN1CCCCC1 | inactive | – |
| CCN(CC)c1nc(NC2CCN(C)CC2)c2cc(OC)c(OC)cc2n1 | inactive | – |
| COc1cc2c(NC3CCN(C4CCCCC4)CC3)nc(N3CCCCCC3)nc2cc1OCCCN1CCCCC1 | inactive | – |
| COc1cc2c(NC3CCN(C)CC3)nc(N3CCCN(C)CC3)nc2cc1OCCN(C)C | inactive | – |
